Compound activity (PubChem BioAssay)
In the library only some 2.1% were active in any assay of this set; here they are far more common.
aSyn yeast inh: inhibitors of alpha-synuclein toxicity in yeast. Potency, µM (highest dose often 46.1 µM), for the others: at the top dose growth rescue (activation), most hits filed as activators. Yeast expressing alpha-synuclein, growth rescue, BacTiter-Glo, 24 h. 0.14% of 370,000 active; note: % of control where 0% means no effect; nearly all actives have a fitted effect of over 65% in size
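Rescue of yeast growth: cells expressing toxic alpha-synuclein, induced in galactose at OD600 0.02, incubated with compound 24 h at 30 C. ATP luminescence quantified growth; inhibitors of toxicity appear as activators.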
FUS yeast rescue: FUS proteinopathy suppression in yeast | S. cerevisiae FUS-expressing, growth rescue, OD600, 24 h | Potency, µM (highest dose often 76.6 µM), actives largely listed as activators | 0.24% of 390,000 active | AID 1347120;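 note: plate controls were DMSO vehicle for no effect and reference control for full effect; nearly all actives have a fitted effect of over 55% in size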
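Toxicity suppression screen in FUS-yeast. Cells induced with 2% galactose, starting OD 0.005, treated 24hr at 30C with compounds at multiple final concentrations; growth by OD600.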
Abeta rescue: restores growth of yeast expressing A-beta42 peptide; 0.063% of 410,000 active; AID 1347071; yeast expressing A-beta42, growth rescue, OD600, 48 h; response scale: 0% DMSO, 100% iron-clioquinol control; Potency, µM (doses to about 46.1 µM), actives largely listed as activators; note: nearly all actives have a fitted effect of over 55% in size
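Yeast growth medium received pinned compounds, then yeast cells expressing toxic A-beta were added; plates incubated at 30 C for 48 hr. Growth read as absorbance at 600 nm, normalized to DMSO and equimolar FeCl3 plus clioquinol controls.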
TDP43 rescue: inhibitors of TDP-43 toxicity in yeast; 1.8% of 410,000 active; Potency, µM (highest dose often 46.1 µM), for inactives: at the highest dose growth rescue (activation), hits mostly activators; TDP-43 expressing yeast growth rescue, BacTiter-Glo, 24 h; note: % of control where 0% means no effect; nearly all actives have a fitted effect of over 50% in size
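Yeast expressing TDP-43 (pregrown in raffinose, seeded at OD600=0.02 in galactose medium) exposed to compounds 24 hr at 30 deg C. Growth read by BacTiter-Glo luminescence; rescue of toxicity appears as increased signal.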
* marks the source's active call; other numbers are inactive results; i = inactive; ? = inconclusive; / = not tested or not shown; [ ] = another dose, or the depositor's remark. Calls come from the whole dose curve; as a rule, active = well fitted curve in the direction sought with a large enough effect; inconclusive = small, poorly fitted or top-dose-only effect, or another doubt; inactive = no such curve, though single readings can be large; an effect the other way counts as inactive or inconclusive. Potency is the fitted concentration of half-maximal effect.

SMILES | aSyn yeast inh | FUS yeast rescue | Abeta rescue | TDP43 rescue
Clc1cccc(Cc2c(-c3cccc(Br)c3)nc3ccc(Cl)cn23)c1 | -15.4% | i | i | ?
CCOC(=O)c1c(C)oc2c1C(=O)c1ccccc1C2=O | -3.8% | i | i | 3.16µM*
Cc1ccc(-n2ncc3c(NC4CCCCC4)ncnc32)cc1Cl | / | i | i | ?
Cc1ccc2nc(-c3cccc(Br)c3)c(Cc3cccc(Cl)c3)n2c1 | 1.0% | i | i | 35.5µM*
Brc1cccc[n+]1CCCC[n+]1ccccc1Br | 1.2% | / | / | /
COC[C@H]1O[C@]2(c3ccccc3)CO[C@H]1[C@@H](/C=C/c1ccccc1)C2 | / | i | / | /
CC1CC(C)CN(C(=O)c2cc3cc(Br)cc(Br)c3o2)C1 (configuration not stated) | -7.5% | i | i | 31.6µM*
Cc1ccc(Cl)cc1NC(=O)CN1C=NS(=O)(=O)c2ccccc21 | / | i | i | 15.4%[9.22 µM]
CCCOc1ccc(C(=O)N2CCCc3ccccc32)cc1 | / | i | i | 11.2µM*
COc1cc(C=C(C#N)c2ccc([N+](=O)[O-])cc2)ccc1O | -14.8% | i | i | 3.98µM*
Cc1cccc(N2CCN(C(=O)CS(=O)(=O)Cc3nc(-c4ccccc4F)oc3C)CC2C)c1 (configuration not stated) | 9.4% | 31.6µM* | i | 18.9%
COc1cc(-c2nc(C(=O)NCC3CCCO3)cc3c2[nH]c2ccccc23)cc(OC)c1OC (configuration not stated) | ? | ? | i | 28.2µM*
CC(C)CC(=O)O/N=C1\C(=O)N(c2ccccc2)c2ccccc21 | 1.4% | i | i | -13.7%
COc1cccc(OCCNc2cc(N3CCOCC3)ccc2[N+](=O)[O-])c1 | 4.2% | i | i | 17.8µM*
Cc1cccc(C)c1NC(=O)C(C1CC1)n1c(=O)c(-c2ccccc2)nc2ccccc21 (configuration not stated) | ? | i | i | 12.6µM*
Cc1nc(Nc2ccccc2F)c2oc3ccccc3c2n1 | 0.3% | i | i | 2.51µM*
CCCCSc1nsc(NC(C)=O)n1 | / | i | i | 12.6µM*
COCCN1Cc2cccc(C(=O)Nc3ccc(Cl)cc3Cl)c2C1=O | / | i | i | 15.8µM*
O=C(NCC(F)(F)F)c1cc2c(c(-c3cccc(-c4ccccc4F)c3)n1)[C@H](CCO)N(C(=O)CC1CC1)C2 | 11.4% | ? | i | 21.3%
CCc1ccccc1NC(=O)[C@@H]1CCCN1S(=O)(=O)c1cccc2cccnc12 | / | i | / | /
O=C(Nc1cc(Cl)cc(Cl)c1)c1ccc(F)c(S(=O)(=O)N2CCc3ccccc32)c1 | / | i | i | 12.3%
Cc1ccc(NC(=O)CC2COc3ccccc3O2)cc1 (configuration not stated) | 2.5% | i | i | -0.3%
CCOC(=O)C1=C(CN2CCN(c3cc(C)ccc3C)CC2)NC(=O)NC1c1ccccc1 (configuration not stated) | / | i | i | 0.7%
COc1ccc(/C=C/S(=O)(=O)NCc2ccccc2)c(CNC(=O)OC(C)(C)C)c1 | / | i | / | /
